From PubChem BioAssay AID1030 (National Center for Advancing Translational Sciences (NCATS), 2008)
About 16,000 (7.3%) of roughly 220,000 compounds were called active. About 25% were inconclusive and are not listed. Shown is part of a subset that was picked to be rich in actives. Unmarked numbers belong to inactive results. Calls come from the whole dose curve; as a rule, active = well fitted inhibition curve with a large enough effect (not every such curve was filed as active); inconclusive = small, poorly fitted or top-dose-only effect, or another doubt; inactive = no such curve, though single readings can be large or run the other way.

Each compound was assayed against Aldehyde dehydrogenase 1A1 (Homo sapiens) (UniProt P00352) (assay: qHTS Assay for Inhibitors of Aldehyde Dehydrogenase 1 (ALDH1A1)). Details: Purified ALDH1A1, NADH fluorescence, propionaldehyde substrate; series mostly up to 75.3 µM; activity, negative = inhibition: at the top concentration.
Chain of Aldehyde dehydrogenase 1A1 (Homo sapiens) (P00352 whole entry, looked up): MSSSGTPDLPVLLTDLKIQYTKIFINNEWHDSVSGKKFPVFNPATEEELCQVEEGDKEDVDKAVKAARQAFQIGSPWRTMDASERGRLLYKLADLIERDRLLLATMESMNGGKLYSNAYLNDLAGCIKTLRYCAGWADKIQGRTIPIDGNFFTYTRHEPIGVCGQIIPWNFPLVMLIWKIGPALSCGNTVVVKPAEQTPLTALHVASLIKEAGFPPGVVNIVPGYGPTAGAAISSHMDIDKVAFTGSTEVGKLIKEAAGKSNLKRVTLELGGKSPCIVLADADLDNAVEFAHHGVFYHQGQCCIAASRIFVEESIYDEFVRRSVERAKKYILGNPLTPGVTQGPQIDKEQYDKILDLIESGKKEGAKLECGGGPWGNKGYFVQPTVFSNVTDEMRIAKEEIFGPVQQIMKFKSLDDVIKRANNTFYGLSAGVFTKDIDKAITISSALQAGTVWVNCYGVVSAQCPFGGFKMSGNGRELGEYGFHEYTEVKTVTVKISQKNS
Potency is the fitted concentration of half-maximal effect.
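Throughout, for activity, negative = inhibition: plate controls were no enzyme wells and a reference inhibitor.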

| SMILES | Potency | activity, negative = inhibition |
| --- | --- | --- |
| COc1ccccc1NC(=O)CCSc1nnc(-c2ccc(O)cc2)o1 | – | -7.94% |
| CC(=O)Nc1ccc(C(=O)OCC(=O)Nc2ccc([N+](=O)[O-])cc2C(F)(F)F)cc1 | – | -0.0444% |
| Cc1cc(O)ccc1NC1=CC(=O)CC(C)(C)C1 | – | -4.46% |
| Cc1nc(C)c(C(=O)Nc2cccc(C)c2C)o1 | 17800 nM (active) | – |
| CC(C)(C)c1ccc(/C=C/C(=O)NC2CCS(=O)(=O)C2)cc1 (stereo not given) | – | -11.6% |
| COCCNC(=O)c1ccccc1NS(=O)(=O)c1ccc(C)c([N+](=O)[O-])c1 | – | -1.86% |
| COc1ccc(C(=O)Nc2ccccc2C(=O)N/N=C/c2ccc(O)c(OC)c2)cc1 | – | 3.47% |
| O=C(N/N=C/c1c(Cl)[nH]c2ccccc12)c1sc2ccccc2c1Cl | – | 0.733% |
| Cc1cccc2c1N(CCOc1ccccc1)C(=O)C2=O | 224 nM (active) | – |
| COC(=O)[C@@H]1CC[C@H](C)[C@@H](c2ccc(C)cc2)N1C(=O)c1ccc(/C=N/O[C@H](C)c2cn([C@@H]3COC[C@H]3O)nn2)cc1 | – | -3.19% |
| Clc1ccc(C2=CSC3=Nc4cccc5cccc(c45)N23)cc1 | 7940 nM (active) | – |
| Cn1c(N)c(C(=O)COC(=O)/C=C/c2ccc(OC(F)F)cc2)c(=O)n(C)c1=O | – | 0.549% |
| O=C(Nc1ccccc1)N1CCN(C(=O)Nc2ccccc2)CC1 | – | 1.94% |
| CCN1CCN(c2ccc(NC(=O)c3cnccn3)cc2)CC1 | – | -1.42% |
| O=[N+]([O-])c1ccc(N2CCN(c3ccc(O)cc3)CC2)c(Cl)c1 | 7940 nM (active) | – |
| C=C(C)c1cccc(C(C)(C)NC(=O)NCCN(CC)CC)c1 | – | 7.9% |
| CSc1ccccc1NC(=O)Cc1ccc(Br)cc1 | – | 5.36% |
| CCOC(=O)C1CCCN(C(=O)COc2ccc(N(C)S(=O)(=O)c3ccc(C)cc3)cc2)C1 (stereo not given) | – | -3.05% |
| COCCCNC(=S)NNC(=O)C(O)(c1ccccc1)c1ccccc1 | inactive | – |
| Cc1nc2ccc(C(=O)N3CCN(c4ccccc4)CC3)cc2s1 | – | 0.77% |
| CC(=O)Nc1ccc(S(=O)(=O)Oc2ccc(/C=N/N=C3/NC(=O)C(CC(=O)O)S3)cc2)cc1 (stereo not given) | – | 1.77% |
| CCOC(=O)Cc1csc(NC(=O)CSc2nnc(-c3cccnc3)n2Cc2ccco2)n1 | – | -6.11% |
| CC(C)OC(=O)CN1C(=O)C(=O)c2ccccc21 | 63.1 nM (active) | – |
| CCc1ccc(NC(=O)c2ccc(Cn3cc([N+](=O)[O-])cn3)cc2)cc1 | – | 13.5% |
| COc1ccc(Br)cc1C(=O)Nc1cccc(C)c1C | – | -13.1% |
| CNCC(O)CN1CCN(c2ccccc2OC)CC1 (stereo not given) | – | 3.3% |
| CCCCOC(=O)Cn1c(=O)n(CC(=O)OCCCC)c2cc(C)ccc21 | – | -4.24% |
| CCOc1ccccc1Nc1ccc(C(=O)O)cc1[N+](=O)[O-] | – | 4.42% |

| SMILES | Potency | activity, negative = inhibition |
| --- | --- | --- |
| Cc1cccc2c1N(CC(=O)OC(C)C)C(=O)C2=O | 20 nM (active) | – |
| COc1ccc(C(=O)Nc2ccc3nc(N4CCCCC4)cc(C)c3c2)cc1OC | – | -13.5% |
| c1ccc2nc(C3=NCCN3)cnc2c1 | – | -9.53% |
| CCC(=O)Nc1ccc(C(=O)N2CCN(C(=O)c3ccco3)CC2)cc1 | – | -11.7% |
| Cn1cnnc1SCC(=O)NNC(=O)COc1ccc(Br)cc1 | – | 9.24% |
| CC(C)=C1C2CCC1C1C(=O)N(NC(=O)c3ccco3)C(=O)C21 (stereo not given) | – | -5.49% |
| CCCCNC(=O)CCNC(=O)c1ccc(C(C)(C)C)cc1 | – | -13.2% |
| C=C1c2cccc(OC)c2O[C@H](C(=O)OCC)[C@@H]1CCCCCC | – | -7.12% |
| CC(Nc1ccccc1)c1cccnc1 (stereo not given) | – | 7.63% |
| CCOc1ccccc1C(=O)NCCCn1ccnc1 | – | -1.75% |
| Cc1cc(Cl)ccc1C(=O)C1CCCN(C(=O)CCN2CCCO2)C1 (stereo not given) | – | -15.5% |
| NC(=O)COC(=O)/C=C/c1ccc2ccccc2n1 | – | -2.07% |
| COC(=O)CC1c2ccccc2C(Cc2ccc(OC)cc2)=C(C)N1C(=O)OC (stereo not given) | – | -1.14% [at 13.5 µM] |
| CCn1nnc(NC(=O)c2c(OC)cccc2OC)n1 | – | 9.35% |
| CCN(CC)c1ccc2oc(=O)c(C)nc2c1 | 1000 nM (active) | – |
| COC(=O)C(C)C1Sc2ccccc2NC1=O (stereo not given) | – | -1.81% |
| Cn1nnnc1-c1cc(Cl)cc(Cl)c1 | – | 8.19% |
| Cc1cccc(N2CCC(NCc3c(C(=O)N4CCCCC4)nc4c(C)cccn34)CC2)c1 | – | -8.03% |
| CCNC(=S)Nc1ccc(OC(F)(F)F)cc1 | – | 4.74% |
| CCOC(=O)CN1C(=O)C(=O)c2cc(C)ccc21 | 178 nM (active) | – |
| CC(=O)N(CN1C(=O)C2C3C=CC(C3)C2C1=O)c1cccc(Cl)c1 (stereo not given) | – | 0.697% |
| COc1ccc(C2CC(c3cccs3)=NN2C(=O)CSc2nnc(N)s2)cc1OC (stereo not given) | – | 0.616% |
| CC(=O)Nc1ccc(NC(=O)COc2ccc(S(=O)(=O)NC(C)c3ccccc3)cc2)cc1 (stereo not given) | – | 7.35% |
| Cc1ccc(C(=O)Cn2cc([N+](=O)[O-])nc2C)cc1 | – | 9.11% |
| CN1CCN(c2ccc(CNS(=O)(=O)c3cccc(F)c3)cc2)CC1 | – | 4.18% |
| COC(=O)c1ccc(/C=N/N2C(C)CCCC2C)cc1 (stereo not given) | – | -1.75% |
| CCC1CCCCN1CCNS(=O)(=O)c1ccc2c(c1)CCN2C(C)=O (stereo not given) | – | 0.798% |
